# Results published in the supplement of paper PMC7724964.
# ± gives the standard deviation of the averaged measurements.
# B1: unnamed (peptide)
# chain: MTMDFHPDWWDVADQW
# B2: unnamed (peptide)
# chain: MPDGWWDQYSWEHIAE
# B3: unnamed (peptide)
# chain: MQEAPYNPAWMEVPEL
# B4: unnamed (peptide)
# chain: FPYNPHWDMLQQETTV
# B5: unnamed (peptide)
# chain: GWYEMEGWGMPKDIET
# B6: unnamed (peptide)
# chain: WEMTLMEEAWATKFEV
# B7: unnamed (peptide)
# chain: GPLHPTAPVWENMLKY
# B8: unnamed (peptide)
# chain: VFEFMDRADWPDWVMM
# B9: unnamed (peptide)
# chain: FDKWEQRRSVPMGQVQ
# B10: unnamed (peptide)
# chain: FEHLEYSHPYLWEMYF
# B11: unnamed (peptide)
# chain: QVGWWMELDHPFWWHQ
# B12: unnamed (peptide)
# chain: TELPFTYMTRIPSWVW
# B13: unnamed (peptide)
# chain: SKELSVNAIPFDPHWY
# B14: unnamed (peptide)
# chain: DRNAEMAIRQYFMYHE
# B15: unnamed (peptide)
# chain: MNIDAREWSPASWEVH
# B16: unnamed (peptide)
# chain: QFFLFQSAPSWVLQPI
# B17: unnamed (peptide)
# chain: MDWYDMYGTTWDMIPG
# B18: unnamed (peptide)
# chain: KVNTFHFMDPPDWLTH
# B19: unnamed (peptide)
# chain: TGNVFQFMDPPQWLTH
# B20: unnamed (peptide)
# chain: WDDGFMEYGALPHEQM
# B21: unnamed (peptide)
# chain: FDRWESRRQSIGLELS
# B22: unnamed (peptide)
# chain: TDFTYAHAYNPHFIVS
# B23: unnamed (peptide)
# chain: VGTFMFGEMPSWVVST
# B24: unnamed (peptide)
# chain: WGHDWMMEWNTLQPMS
# B25: unnamed (peptide)
# chain: PFTYYSSEMYPWYIFG
# B26: unnamed (peptide)
# chain: WYEDGWWTPHRMEQTR
# B27: unnamed (peptide)
# chain: MHDDLDWVHHMAVPQV
# B28: unnamed (peptide)
# chain: FETPWQIEDVWGMAGF
# B29: unnamed (peptide)
# chain: VSDLWWNPTWSSQETI
# B30: unnamed (peptide)
# chain: LERKIAWAQQLWKYFV
# B31: unnamed (peptide)
# chain: QVFWYPQAEEWPWFLD
# B32: unnamed (peptide)
# chain: GFFQFQALPEWIVYMN
# B33: unnamed (peptide)
# chain: MTVVEWWTDAQIAEWM
# B34: unnamed (peptide)
# chain: TNSMPQWAQSQLAMYR
# B35: unnamed (peptide)
# chain: YLWFSPAPSAPIWQWV
# B36: unnamed (peptide)
# chain: YQPNMASAPEWVWESH
# B37: unnamed (peptide)
# chain: DVIPWDTWNFWREQDF
# B38: unnamed (peptide)
# chain: TVFWDGMYDWPVEMDI
# B39: unnamed (peptide)
# chain: LSVAAPMFVPNNAVVS
# B40: unnamed (peptide)
# chain: SQLSIMSLEAAPFTWE
# B41: unnamed (peptide)
# chain: FEDGWMYQDFLKAPET
# B42: unnamed (peptide)
# chain: NFNYPEQMYSYNPHWI
# B43: unnamed (peptide)
# chain: VMTLSPHATPYYPQMQ
# B44: unnamed (peptide)
# chain: TGVEMMSYKAKPFYPE
# B45: unnamed (peptide)
# chain: EHMWDAQMWEWSWWDL
# B46: unnamed (peptide)
# chain: EWQWHNSVDWVPHKAT
# B47: unnamed (peptide)
# chain: VVGDGMAFERWFQDFE
# B48: unnamed (peptide)
# chain: DLHYDWSLEYWTSLLQ
# B49: unnamed (peptide)
# chain: YIDYTFFEDGYYRVIE
# B50: unnamed (peptide)
# chain: EMWVFTPAEWFQIYLN
# B51: unnamed (peptide)
# chain: EWGSGWLNFQAAEFIV
# B52: unnamed (peptide)
# chain: HRFVYMEQLPSWLFAV
# B53: unnamed (peptide)
# chain: FSRWEQRQMQSVGGAG
# B54: unnamed (peptide)
# chain: ELTTFHFYKEAPVWVI
# B55: unnamed (peptide)
# chain: SLEWWNDISHPYWWHQ
# B56: unnamed (peptide)
# chain: WDWQTDYGYWEDFVPV
# B57: unnamed (peptide)
# chain: GLVYYDVPFDFGVIDW
# What was measured:
# Test in all cases: phage ELISA signal ratio (GST-PRM binding over GST background); higher = stronger binding of peptide-phage to the PRM
# [1] = biological target: TRIM7 324-511 SPRY (domain begin residue: 324, domain end residue: 511), Q9C029
# How it was run: (§1)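 Each value is the phage ELISA signal on the glutathione S-transferase (GST)-domain fusion divided by the signal on GST alone. Human peptide recognition domains were expressed in 96-well plates, fused to the C-terminus of GST, and selected against an M13 phage library carrying randomized, cysteine-free, glycine-flanked hexadecapeptides on the gene-8 major coat protein. After five selection rounds, approximately 48 individual clones from rounds 4 and 5 were tested by phage ELISA, and positive clones were sequenced.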
# [2] = biological target: TRIM25 439-630 SPRY (domain begin residue: 439, domain end residue: 630), Q14258
# TRIM25 439-630 SPRY (domain begin residue: 439, domain end residue: 630), Q14258, sequence (Q14258 whole entry): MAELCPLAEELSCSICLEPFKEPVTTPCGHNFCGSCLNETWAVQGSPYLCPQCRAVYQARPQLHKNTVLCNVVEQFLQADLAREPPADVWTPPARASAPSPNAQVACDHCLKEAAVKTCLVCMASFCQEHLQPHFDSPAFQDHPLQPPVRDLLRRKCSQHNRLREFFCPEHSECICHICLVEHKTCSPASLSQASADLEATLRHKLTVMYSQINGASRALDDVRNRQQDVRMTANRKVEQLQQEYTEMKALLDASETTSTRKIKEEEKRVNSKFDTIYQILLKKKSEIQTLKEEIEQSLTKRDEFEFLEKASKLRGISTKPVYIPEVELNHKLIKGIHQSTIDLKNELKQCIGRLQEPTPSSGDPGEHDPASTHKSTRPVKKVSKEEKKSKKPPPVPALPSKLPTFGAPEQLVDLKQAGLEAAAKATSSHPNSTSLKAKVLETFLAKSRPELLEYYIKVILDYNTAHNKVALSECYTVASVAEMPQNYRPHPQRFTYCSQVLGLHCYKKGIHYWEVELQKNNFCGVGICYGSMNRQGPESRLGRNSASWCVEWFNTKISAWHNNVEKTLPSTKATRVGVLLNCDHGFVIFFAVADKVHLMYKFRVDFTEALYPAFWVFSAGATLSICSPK
# How it was run: as §1
# [3] = biological target: T1, TSG101 1-145 UEV (domain begin residue: 1, domain end residue: 145), Q99816
# T1 chain: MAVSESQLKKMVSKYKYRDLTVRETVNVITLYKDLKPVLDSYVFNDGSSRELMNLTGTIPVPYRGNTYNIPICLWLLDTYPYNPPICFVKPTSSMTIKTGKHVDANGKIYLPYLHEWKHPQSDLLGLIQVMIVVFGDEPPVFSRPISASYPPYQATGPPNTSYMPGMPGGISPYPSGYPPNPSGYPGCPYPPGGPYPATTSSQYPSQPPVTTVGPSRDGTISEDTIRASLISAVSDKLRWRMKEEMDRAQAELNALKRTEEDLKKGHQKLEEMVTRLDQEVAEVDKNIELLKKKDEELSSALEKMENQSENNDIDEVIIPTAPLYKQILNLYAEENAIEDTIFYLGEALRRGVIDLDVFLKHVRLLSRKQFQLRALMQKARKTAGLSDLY
# How it was run: as §1
# [4] = biological target: T2, TRIM39 319-514 SPRY (domain begin residue: 319, domain end residue: 514), Q9HCM9
# T2 chain: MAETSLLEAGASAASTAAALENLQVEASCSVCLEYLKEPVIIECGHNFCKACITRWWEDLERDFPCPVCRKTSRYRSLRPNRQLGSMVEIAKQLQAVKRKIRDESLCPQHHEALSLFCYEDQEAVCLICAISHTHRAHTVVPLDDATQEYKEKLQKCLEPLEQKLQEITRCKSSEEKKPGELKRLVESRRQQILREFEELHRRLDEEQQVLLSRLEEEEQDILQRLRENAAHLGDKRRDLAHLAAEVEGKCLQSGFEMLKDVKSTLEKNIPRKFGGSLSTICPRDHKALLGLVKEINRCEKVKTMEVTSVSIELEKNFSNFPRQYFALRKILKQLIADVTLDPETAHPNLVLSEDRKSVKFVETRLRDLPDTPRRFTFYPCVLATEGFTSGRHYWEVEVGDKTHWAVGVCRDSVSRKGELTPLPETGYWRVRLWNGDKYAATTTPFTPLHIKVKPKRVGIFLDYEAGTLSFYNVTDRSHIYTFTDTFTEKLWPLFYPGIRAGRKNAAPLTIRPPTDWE
# How it was run: as §1
# [5] = biological target: TRIM21 268-465 SPRY (domain begin residue: 268, domain end residue: 465), P19474
# TRIM21 268-465 SPRY (domain begin residue: 268, domain end residue: 465), P19474, sequence (P19474 whole entry): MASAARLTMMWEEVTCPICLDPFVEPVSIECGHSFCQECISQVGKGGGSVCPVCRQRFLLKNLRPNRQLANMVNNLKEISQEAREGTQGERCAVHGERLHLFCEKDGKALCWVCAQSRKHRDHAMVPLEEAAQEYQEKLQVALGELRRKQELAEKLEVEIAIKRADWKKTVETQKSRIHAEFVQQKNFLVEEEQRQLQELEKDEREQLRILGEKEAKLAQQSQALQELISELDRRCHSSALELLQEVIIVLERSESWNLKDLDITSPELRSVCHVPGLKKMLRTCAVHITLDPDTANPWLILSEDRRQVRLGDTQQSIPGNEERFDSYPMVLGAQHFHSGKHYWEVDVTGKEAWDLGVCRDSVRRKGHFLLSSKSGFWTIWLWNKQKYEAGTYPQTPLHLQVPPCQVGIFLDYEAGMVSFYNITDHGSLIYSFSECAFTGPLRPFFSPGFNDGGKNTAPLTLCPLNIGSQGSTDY
# How it was run: as §1
# [6] = biological target: T3, TRIM11 268-461 SPRY (domain begin residue: 268, domain end residue: 461), Q96F44
# T3 chain: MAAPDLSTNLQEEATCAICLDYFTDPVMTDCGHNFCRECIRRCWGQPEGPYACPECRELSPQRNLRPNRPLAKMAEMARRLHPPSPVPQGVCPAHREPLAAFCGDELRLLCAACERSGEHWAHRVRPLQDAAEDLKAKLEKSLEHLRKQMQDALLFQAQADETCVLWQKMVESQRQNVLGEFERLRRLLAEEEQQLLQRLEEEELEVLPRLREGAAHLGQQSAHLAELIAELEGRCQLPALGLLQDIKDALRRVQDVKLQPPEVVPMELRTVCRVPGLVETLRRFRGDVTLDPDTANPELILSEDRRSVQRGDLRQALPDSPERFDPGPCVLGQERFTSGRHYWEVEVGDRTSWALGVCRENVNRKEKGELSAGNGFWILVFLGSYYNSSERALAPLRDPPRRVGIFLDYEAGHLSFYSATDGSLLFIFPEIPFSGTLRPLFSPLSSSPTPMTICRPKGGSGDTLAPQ
# How it was run: as §1
# [7] = biological target: U2AF2 372-475 RRM_1 (domain begin residue: 372, domain end residue: 475), P26368
# U2AF2 372-475 RRM_1 (domain begin residue: 372, domain end residue: 475), P26368, sequence (P26368 whole entry): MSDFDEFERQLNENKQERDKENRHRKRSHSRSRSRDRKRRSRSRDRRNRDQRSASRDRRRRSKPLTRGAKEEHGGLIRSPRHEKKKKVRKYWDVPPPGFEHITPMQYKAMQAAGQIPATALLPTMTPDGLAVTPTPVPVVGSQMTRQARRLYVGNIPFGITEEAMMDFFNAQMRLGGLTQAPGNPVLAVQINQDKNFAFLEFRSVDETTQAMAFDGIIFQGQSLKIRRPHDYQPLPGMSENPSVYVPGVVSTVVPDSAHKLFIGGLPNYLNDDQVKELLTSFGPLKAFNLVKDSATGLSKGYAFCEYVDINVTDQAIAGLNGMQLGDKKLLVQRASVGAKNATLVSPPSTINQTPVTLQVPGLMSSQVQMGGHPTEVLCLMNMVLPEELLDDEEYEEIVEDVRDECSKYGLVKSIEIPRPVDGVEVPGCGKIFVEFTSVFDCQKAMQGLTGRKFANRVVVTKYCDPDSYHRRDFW
# How it was run: as §1
# [8] = biological target: UBE2V2 1-145 UQ_con (domain begin residue: 1, domain end residue: 145), Q15819
# UBE2V2 1-145 UQ_con (domain begin residue: 1, domain end residue: 145), Q15819, sequence (Q15819 whole entry): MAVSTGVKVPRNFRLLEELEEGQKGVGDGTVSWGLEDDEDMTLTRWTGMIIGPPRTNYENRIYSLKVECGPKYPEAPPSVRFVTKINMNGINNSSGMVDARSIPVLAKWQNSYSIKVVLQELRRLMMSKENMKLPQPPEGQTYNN
# How it was run: as §1
# [9] = biological target: UBR5 2391-2453 PABP (domain begin residue: 2391, domain end residue: 2453), O95071
# UBR5 2391-2453 PABP (domain begin residue: 2391, domain end residue: 2453), O95071, sequence (O95071 whole entry): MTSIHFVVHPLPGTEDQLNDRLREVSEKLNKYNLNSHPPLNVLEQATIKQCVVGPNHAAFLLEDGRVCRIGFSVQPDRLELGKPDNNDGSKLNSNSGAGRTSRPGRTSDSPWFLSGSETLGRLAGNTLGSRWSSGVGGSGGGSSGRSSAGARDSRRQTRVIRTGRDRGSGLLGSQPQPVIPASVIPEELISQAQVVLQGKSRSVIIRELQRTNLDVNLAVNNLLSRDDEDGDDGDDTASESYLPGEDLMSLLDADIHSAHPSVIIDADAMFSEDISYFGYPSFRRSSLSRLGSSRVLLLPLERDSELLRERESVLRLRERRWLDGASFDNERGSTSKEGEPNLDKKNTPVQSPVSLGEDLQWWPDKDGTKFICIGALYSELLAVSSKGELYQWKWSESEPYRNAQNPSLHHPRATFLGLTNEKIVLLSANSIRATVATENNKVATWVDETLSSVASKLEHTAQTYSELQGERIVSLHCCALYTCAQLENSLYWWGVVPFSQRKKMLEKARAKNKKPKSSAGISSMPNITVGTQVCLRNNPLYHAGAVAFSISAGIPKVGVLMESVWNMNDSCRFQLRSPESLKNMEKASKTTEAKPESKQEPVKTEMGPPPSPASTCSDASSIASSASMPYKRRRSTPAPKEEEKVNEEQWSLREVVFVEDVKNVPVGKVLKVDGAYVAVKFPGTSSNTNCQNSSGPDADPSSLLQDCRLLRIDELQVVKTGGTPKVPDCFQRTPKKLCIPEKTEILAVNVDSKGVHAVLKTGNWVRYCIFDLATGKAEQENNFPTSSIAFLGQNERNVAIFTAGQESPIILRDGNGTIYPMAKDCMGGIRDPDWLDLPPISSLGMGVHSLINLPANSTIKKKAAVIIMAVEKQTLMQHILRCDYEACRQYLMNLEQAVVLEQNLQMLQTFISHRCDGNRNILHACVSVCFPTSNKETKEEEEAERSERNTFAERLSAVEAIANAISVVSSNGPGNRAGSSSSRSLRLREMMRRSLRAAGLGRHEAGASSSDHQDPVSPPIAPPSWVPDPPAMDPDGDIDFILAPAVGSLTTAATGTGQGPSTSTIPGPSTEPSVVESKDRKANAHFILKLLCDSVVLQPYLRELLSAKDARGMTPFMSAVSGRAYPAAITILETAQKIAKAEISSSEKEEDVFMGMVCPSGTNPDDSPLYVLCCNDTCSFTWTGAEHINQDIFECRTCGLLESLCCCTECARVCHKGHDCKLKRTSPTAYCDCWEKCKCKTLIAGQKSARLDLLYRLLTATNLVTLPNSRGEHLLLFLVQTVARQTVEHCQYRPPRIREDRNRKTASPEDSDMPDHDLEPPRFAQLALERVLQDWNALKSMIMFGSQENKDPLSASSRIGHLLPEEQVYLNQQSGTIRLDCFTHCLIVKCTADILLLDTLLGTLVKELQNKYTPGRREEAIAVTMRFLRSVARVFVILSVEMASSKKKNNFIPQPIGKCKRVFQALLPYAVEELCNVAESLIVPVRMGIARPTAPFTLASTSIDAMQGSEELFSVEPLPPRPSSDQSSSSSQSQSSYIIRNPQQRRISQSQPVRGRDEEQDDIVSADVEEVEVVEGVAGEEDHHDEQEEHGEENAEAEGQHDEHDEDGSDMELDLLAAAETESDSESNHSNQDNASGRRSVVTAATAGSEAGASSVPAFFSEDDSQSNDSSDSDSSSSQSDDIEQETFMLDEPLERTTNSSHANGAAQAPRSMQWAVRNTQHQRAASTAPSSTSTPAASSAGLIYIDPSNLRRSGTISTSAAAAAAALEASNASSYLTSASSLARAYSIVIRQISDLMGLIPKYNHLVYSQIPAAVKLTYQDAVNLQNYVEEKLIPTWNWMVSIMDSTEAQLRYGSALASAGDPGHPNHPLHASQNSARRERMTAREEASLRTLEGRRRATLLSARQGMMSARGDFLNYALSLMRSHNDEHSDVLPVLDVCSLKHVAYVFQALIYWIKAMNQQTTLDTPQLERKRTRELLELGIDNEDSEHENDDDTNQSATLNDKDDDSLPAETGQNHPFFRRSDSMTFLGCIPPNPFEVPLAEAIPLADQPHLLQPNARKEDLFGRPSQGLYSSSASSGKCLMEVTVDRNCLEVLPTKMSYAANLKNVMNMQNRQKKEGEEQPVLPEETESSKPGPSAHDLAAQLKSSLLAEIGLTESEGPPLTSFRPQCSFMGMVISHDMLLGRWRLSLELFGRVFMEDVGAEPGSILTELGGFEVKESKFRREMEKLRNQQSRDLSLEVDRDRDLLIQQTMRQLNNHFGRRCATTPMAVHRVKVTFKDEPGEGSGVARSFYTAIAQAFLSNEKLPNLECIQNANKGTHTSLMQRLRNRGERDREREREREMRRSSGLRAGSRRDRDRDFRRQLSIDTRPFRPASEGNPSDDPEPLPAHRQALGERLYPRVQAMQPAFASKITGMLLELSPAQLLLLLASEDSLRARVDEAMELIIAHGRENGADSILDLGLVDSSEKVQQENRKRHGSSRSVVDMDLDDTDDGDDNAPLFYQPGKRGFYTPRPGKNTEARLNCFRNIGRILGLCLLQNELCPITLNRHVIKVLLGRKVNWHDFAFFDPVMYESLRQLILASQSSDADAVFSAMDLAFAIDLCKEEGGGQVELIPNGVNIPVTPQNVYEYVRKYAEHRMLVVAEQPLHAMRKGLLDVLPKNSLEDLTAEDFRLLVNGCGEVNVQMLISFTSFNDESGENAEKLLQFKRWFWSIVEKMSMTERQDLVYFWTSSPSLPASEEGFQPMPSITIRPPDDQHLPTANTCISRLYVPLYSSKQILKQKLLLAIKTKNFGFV
# How it was run: as §1
# [10] = biological target: UBE2D2 1-147 UQ_con (domain begin residue: 1, domain end residue: 147), P62837
# UBE2D2 1-147 UQ_con (domain begin residue: 1, domain end residue: 147), P62837, sequence (P62837 whole entry): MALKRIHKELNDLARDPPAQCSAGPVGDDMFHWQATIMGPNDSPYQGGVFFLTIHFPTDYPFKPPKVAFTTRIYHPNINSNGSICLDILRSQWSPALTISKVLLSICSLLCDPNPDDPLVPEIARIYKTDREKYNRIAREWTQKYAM
# How it was run: as §1
# [11] = biological target: UBA52 1-76 Ubiquitin (domain begin residue: 1, domain end residue: 76), P62987
# How it was run: as §1
# [12] = biological target: TRIM30 281-496 SPRY (domain begin residue: 281, domain end residue: 496)
# How it was run: as §1
binder,measurement,setting,value
B1,phage ELISA signal ratio,[1],29.6
B2,phage ELISA signal ratio,[2],15.7
B3,phage ELISA signal ratio,[3],27.7
B4,phage ELISA signal ratio,[3],3.09
B5,phage ELISA signal ratio,[4],3.7
B6,phage ELISA signal ratio,[5],29.9
B7,phage ELISA signal ratio,[3],15.7
B8,phage ELISA signal ratio,[6],20.4
B9,phage ELISA signal ratio,[7],3.6
B10,phage ELISA signal ratio,[8],5.45
B11,phage ELISA signal ratio,[8],8.59
B12,phage ELISA signal ratio,[6],30
B13,phage ELISA signal ratio,[9],4.24
B14,phage ELISA signal ratio,[8],8.43
B15,phage ELISA signal ratio,[9],3.6
B16,phage ELISA signal ratio,[6],13.8
B17,phage ELISA signal ratio,[2],10.7
B18,phage ELISA signal ratio,[6],14.3
B19,phage ELISA signal ratio,[6],29.9
B20,phage ELISA signal ratio,[2],12.3
B21,phage ELISA signal ratio,[7],8.37
B22,phage ELISA signal ratio,[3],5.82
B23,phage ELISA signal ratio,[6],19.6
B24,phage ELISA signal ratio,[10],4.08
B25,phage ELISA signal ratio,[6],11.1
B26,phage ELISA signal ratio,[6],30
B27,phage ELISA signal ratio,[5],27.1
B28,phage ELISA signal ratio,[2],27.1
B29,phage ELISA signal ratio,[3],9.75
B30,phage ELISA signal ratio,[1],6.97
B31,phage ELISA signal ratio,[6],34.5
B32,phage ELISA signal ratio,[6],12.6
B33,phage ELISA signal ratio,[11],12.5
B34,phage ELISA signal ratio,[8],21.3
B35,phage ELISA signal ratio,[3],5.56
B36,phage ELISA signal ratio,[3],29.4
B37,phage ELISA signal ratio,[12],9.37
B38,phage ELISA signal ratio,[2],21
B39,phage ELISA signal ratio,[9],5.76
B40,phage ELISA signal ratio,[9],10.5
B41,phage ELISA signal ratio,[5],14.1
same,phage ELISA signal ratio,[2],9.36
B42,phage ELISA signal ratio,[3],20.4 ± 0.54
B43,phage ELISA signal ratio,[9],5.69
B44,phage ELISA signal ratio,[9],7.69
B45,phage ELISA signal ratio,[11],15.1
B46,phage ELISA signal ratio,[9],12.4
B47,phage ELISA signal ratio,[2],14.5
B48,phage ELISA signal ratio,[11],17.2
B49,phage ELISA signal ratio,[8],5.72
B50,phage ELISA signal ratio,[11],16.2
B51,phage ELISA signal ratio,[9],8.2
B52,phage ELISA signal ratio,[6],23
B53,phage ELISA signal ratio,[7],6.45
B54,phage ELISA signal ratio,[6],31.5
B55,phage ELISA signal ratio,[8],6.28
B56,phage ELISA signal ratio,[12],4.08
B57,phage ELISA signal ratio,[1],13.2
